Calls of active or inactive are those of the source. Unless noted, how the calls were made is not given here.
How the values were obtained:
[1] = anti-His antibody binders, primary screen, artefact control for SMM control protein annotation, biochemical, small-molecule microarray, 635 nm fluorescence (AID 1128); settings: anti-His Alexa647 antibody binding, higher = more signal;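 further: score merges feature fluorescence with signal-to-noise for each printed compound spot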
[2] = test system: Human papillomavirus type 1a E7 protein (residues 1-88); test: HPV1a E7 small-molecule binders, primary screen, biochemical, small-molecule microarray, residues 1-88, 635 nm (AID 1129); settings: small-molecule microarray binding, fluorescence 635 nm; higher = more signal
[3] = target: Focal adhesion kinase 1 (Homo sapiens) (UniProt Q05397); test: small-molecule microarray binders of FAK, primary screen, biochemical, 635/667 nm fluorescence, BSA, DTT (AID 1130); settings: PTK2 binding, 635 nm fluorescence, higher = more signal;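 further: composite of spot emission at 667 nm and signal to noise over triplicate slides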
Sequence of Focal adhesion kinase 1 (Homo sapiens) (Q05397 whole entry, looked up): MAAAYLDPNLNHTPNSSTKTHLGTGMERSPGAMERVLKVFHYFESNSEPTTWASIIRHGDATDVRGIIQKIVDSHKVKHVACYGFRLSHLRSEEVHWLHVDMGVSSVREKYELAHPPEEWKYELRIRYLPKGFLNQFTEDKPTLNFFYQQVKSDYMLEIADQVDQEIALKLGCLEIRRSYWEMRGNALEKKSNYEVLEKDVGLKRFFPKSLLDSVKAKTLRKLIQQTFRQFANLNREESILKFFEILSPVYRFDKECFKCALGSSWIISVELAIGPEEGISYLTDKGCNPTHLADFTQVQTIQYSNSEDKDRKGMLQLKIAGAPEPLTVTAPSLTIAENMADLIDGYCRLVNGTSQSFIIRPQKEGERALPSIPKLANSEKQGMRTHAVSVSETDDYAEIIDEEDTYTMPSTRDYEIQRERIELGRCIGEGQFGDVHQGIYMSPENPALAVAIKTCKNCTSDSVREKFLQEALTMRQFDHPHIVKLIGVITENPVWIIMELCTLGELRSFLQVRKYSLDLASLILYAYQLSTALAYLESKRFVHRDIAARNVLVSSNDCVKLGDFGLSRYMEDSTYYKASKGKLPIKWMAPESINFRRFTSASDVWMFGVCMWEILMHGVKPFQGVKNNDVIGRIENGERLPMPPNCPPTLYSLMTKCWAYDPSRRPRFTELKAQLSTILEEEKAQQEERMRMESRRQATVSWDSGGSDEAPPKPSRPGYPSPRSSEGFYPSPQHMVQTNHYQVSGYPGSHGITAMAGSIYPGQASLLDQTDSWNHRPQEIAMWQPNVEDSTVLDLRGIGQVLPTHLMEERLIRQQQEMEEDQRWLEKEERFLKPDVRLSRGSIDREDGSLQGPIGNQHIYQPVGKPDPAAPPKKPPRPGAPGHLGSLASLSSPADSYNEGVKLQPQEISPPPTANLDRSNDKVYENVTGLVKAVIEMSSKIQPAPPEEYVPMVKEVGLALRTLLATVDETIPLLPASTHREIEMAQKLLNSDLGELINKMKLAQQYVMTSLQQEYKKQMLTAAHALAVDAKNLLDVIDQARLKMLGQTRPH

[4] = test system: Fibrinogen (Alexa647-labelled); test: fibrinogen binders on compound microarrays, profiling panel, artefact control for SMM control-protein annotation, biochemical, small-molecule microarray, 635/667 nm fluorescence (AID 1131); settings: fibrinogen-A647 binding fluorescence, higher = more signal;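 further: z-score merges 667 nm fluorescence with per-spot signal-to-noise over triplicate slides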
[5] = target: Follistatin (Homo sapiens) (UniProt P19883); test: follistatin binders on small-molecule microarrays, primary screen, biochemical, small-molecule microarray, 635/667 nm fluorescence (AID 1132); settings: FST binding, 635 nm fluorescence, higher = more signal
Sequence of Follistatin (Homo sapiens) (P19883 whole entry, looked up): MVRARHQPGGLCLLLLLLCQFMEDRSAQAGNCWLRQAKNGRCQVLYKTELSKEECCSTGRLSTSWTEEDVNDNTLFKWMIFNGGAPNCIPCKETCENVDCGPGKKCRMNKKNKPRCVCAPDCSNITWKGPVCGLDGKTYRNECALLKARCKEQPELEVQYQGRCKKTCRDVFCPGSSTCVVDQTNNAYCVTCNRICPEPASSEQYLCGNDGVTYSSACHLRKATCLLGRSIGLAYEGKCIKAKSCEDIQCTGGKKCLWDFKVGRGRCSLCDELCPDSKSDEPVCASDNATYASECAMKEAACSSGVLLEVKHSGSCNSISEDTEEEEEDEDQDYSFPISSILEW

[6] = target: Fibroblast growth factor 2 (Homo sapiens) (UniProt P09038); test: FGF2 binders on small-molecule microarrays, primary screen, biochemical, small-molecule microarray, 635/667 nm fluorescence (AID 1133); settings: small-molecule microarray binding, FGF2, fluorescence 635/667; higher = more signal
Sequence of Fibroblast growth factor 2 (Homo sapiens) (P09038 whole entry, looked up): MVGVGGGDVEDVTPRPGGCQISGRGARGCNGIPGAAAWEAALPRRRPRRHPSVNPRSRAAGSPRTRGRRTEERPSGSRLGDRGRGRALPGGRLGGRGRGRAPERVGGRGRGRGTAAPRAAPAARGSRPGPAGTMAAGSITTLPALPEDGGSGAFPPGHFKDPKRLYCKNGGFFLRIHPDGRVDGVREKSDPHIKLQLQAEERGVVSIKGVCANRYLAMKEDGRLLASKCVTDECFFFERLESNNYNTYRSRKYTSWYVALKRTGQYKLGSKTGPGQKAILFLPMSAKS

[7] = mitochondrial membrane potential change in A549 cells, profiling panel, cell-based, JC-1 fluorescence, basal, 24 h, 100 nL (AID 1138); settings: higher = more signal;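 further: A549 lung adenocarcinoma cells under basal conditions with no added stimulus; test concentration not given here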
Lefty1 = Lefty1 binders on small-molecule microarrays, primary screen, biochemical, small-molecule microarray, 635/667 nm fluorescence (AID 1139); settings: small-molecule microarray binding, fluorescence 635/667; higher = more signal
[8] = test system: wheat germ agglutinin (Triticum aestivum), Alexa647-labelled; test: wheat germ agglutinin binders on compound microarrays, profiling panel, artefact control for SMM control-protein annotation, biochemical, small-molecule microarray, 635/667 nm fluorescence (AID 1140); settings: WGA-A647 binding, 635 nm fluorescence, higher = more signal;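 further: score merges 667 nm feature emission with signal to noise over triplicate slides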
[9] = target: Luciferin 4-monooxygenase (Photinus pyralis) (UniProt P08659); test: firefly luciferase enzyme inhibitors, primary screen, biochemical, luminescence, purified enzyme, 2006 set (AID 1141); settings: SteadyGlo luminescence, 30 min, higher = more signal, called active from +8 up or from −8 down;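 further: cell-free assay with purified firefly luciferase at 100 ng per well in PBS; test concentration not given here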
Sequence of Luciferin 4-monooxygenase (Photinus pyralis) (P08659 whole entry, looked up): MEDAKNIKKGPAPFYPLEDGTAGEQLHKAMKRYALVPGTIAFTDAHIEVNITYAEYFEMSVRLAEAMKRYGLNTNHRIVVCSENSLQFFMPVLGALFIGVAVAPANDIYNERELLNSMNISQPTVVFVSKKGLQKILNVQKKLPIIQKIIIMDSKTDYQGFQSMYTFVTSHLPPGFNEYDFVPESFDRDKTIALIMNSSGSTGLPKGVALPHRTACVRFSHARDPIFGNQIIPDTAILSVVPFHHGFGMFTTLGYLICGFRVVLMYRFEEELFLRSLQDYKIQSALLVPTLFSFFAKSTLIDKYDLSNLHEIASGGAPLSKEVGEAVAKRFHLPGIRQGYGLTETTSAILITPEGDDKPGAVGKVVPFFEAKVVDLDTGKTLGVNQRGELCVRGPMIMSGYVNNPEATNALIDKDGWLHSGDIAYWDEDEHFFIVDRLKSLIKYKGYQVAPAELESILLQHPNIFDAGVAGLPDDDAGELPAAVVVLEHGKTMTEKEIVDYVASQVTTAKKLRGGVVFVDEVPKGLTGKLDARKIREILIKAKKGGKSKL

[10] = test system: Wnt5a (protein binding on small-molecule microarray); test: Wnt5a binders on small-molecule microarray, primary screen, biophysical, 635/667 nm fluorescence (AID 1142); settings: 635 nm fluorescence, higher = more signal;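 further: fluorescence read at 667 nm with signal to noise per printed feature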
[11] = cell viability in Huh7 cells, primary screen, cytotoxicity control for HCV replication inhibitor project, CellTiter-Glo luminescence, basal, 48 h (AID 1143); settings: Huh7 HCV replicon, higher = more signal, called active from +8 up or from −8 down;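 further: Huh7 hepatoma cells carrying a hepatitis C replication reporter with no stimulus; test concentration not given here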
[12] = P. aeruginosa biofilm formation inhibitors, primary screen, PAO1 strain, BacTiter-Glo luminescence, LB-PBS (AID 1144); settings: 12 h, higher = more signal
[13] = CREB reporter modulators without forskolin, primary screen, cell-based, PC12, CRE-LacZ reporter, unstimulated (AID 1145); settings: no forskolin, luminescence, 4.5 h, higher = more signal, called active from +8 up or from −8 down
[14] = CREB reporter modulators under forskolin, primary screen, cell-based, PC12, CRE-LacZ reporter, forskolin-stimulated (AID 1146); settings: luminescence, 4.5 h, higher = more signal, called active from +8 up or from −8 down;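 further: PC12 cells with 6xCRE LacZ reporter stimulated by forskolin 10 µM; beta-galactosidase reporter signal reflecting CREB driven transcription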
[15] = target: Streptavidin (Streptomyces avidinii) (UniProt P22629); test: streptavidin binders on small-molecule microarray, primary screen, artefact control for SMM compound annotation, biophysical, 635/667 nm fluorescence (AID 1147); settings: streptavidin binding, higher = more signal;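 further: signal reflects streptavidin binding to arrayed compounds as a control protein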
Sequence of Streptavidin (Streptomyces avidinii) (P22629 whole entry, looked up): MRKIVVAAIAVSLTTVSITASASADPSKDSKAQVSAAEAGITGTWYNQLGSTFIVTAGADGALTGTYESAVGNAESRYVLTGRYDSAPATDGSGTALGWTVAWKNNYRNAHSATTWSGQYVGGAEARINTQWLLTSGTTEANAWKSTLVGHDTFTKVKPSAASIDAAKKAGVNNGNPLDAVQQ

[16] = small-molecule binders of probe aInhba, primary screen, biochemical, small-molecule microarray, 635/667 nm fluorescence (AID 1148); settings: higher = more signal;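 further: score merges 667nm spot fluorescence with signal-to-noise for antibody binding to printed compounds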
Torsin-1A (Homo sapiens) [17] = target: Torsin-1A (Homo sapiens) (UniProt O14656); test: torsin A binders from cell lysate, primary screen, small-molecule microarray, wild-type, 635/667 nm (AID 1149); settings: COS7 hTOR1A-WT lysate, 635 nm fluorescence, higher = more signal
Sequence of Torsin-1A (Homo sapiens) (O14656 whole entry, looked up): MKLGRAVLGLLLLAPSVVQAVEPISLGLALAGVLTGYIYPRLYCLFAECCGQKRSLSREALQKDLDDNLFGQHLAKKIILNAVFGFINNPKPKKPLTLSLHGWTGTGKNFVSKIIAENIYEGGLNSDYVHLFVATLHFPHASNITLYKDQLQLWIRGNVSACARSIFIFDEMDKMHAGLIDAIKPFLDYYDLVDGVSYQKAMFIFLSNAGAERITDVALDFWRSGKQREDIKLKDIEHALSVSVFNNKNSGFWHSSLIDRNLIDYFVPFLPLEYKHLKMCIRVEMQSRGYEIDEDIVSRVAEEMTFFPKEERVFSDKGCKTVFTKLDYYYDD

Torsin-1A (Homo sapiens) [18] = target: Torsin-1A (Homo sapiens) (UniProt O14656); test: small-molecule binders of mutant TOR1A in lysate, primary screen, cell lysate, small-molecule microarray, COS7 lysate, 635/667 nm fluorescence (AID 1150); settings: COS7 hTOR1A mutant lysate, 635 nm fluorescence, higher = more signal;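 further: score pools 667 nm emission and signal to noise measuring lysate protein binding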
[19] = test system: Sonic hedgehog protein (Shh); test: small-molecule binders of Shh protein, primary screen, biochemical, small-molecule microarray, 635/667 nm fluorescence (AID 1151); settings: small-molecule microarray binding, 635 nm fluorescence; higher = more signal;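 further: Shh protein binding to compounds spotted on small-molecule microarray slides; score combines spot fluorescence intensity with signal-to-noise across triplicate slides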

| Compound | composite z-score [1] | composite z-score [2] | composite z-score [3] | composite z-score [4] | composite z-score [5] | composite z-score [6] | z-score [7] | composite z-score (Lefty1) | composite z-score [8] | z-score [9] | composite z-score [10] | z-score [11] | z-score [12] | z-score [13] | z-score [14] | composite z-score [15] | composite z-score [16] | composite z-score (Torsin-1A (Homo sapiens) [17]) | composite z-score (Torsin-1A (Homo sapiens) [18]) | composite z-score [19] |
| --- | --- | --- | --- | --- | --- | --- | --- | --- | --- | --- | --- | --- | --- | --- | --- | --- | --- | --- | --- | --- |
| N#Cc1ccc(NN2C(C(O)C3CC=CCC3)C=CC3C(=O)N(c4ccccc4)C(=O)C32)cc1 (stereo not given) | 0.118 | 1.28 | 0.534 | 1.02 | 0.46 | 1.05 | 0.0165 | 0.361 | 1.36 | -0.852 (inactive) | 0.223 | 0.595 (inactive) | -1.34 (inactive) | 0.629 (inactive) | 0.516 (inactive) | 0.126 | -0.0131 | -0.694 | 0.202 | 2.08 |
| CC(C)C(=C=CC[C@H](O)c1ccccc1OCCO)C[C@H](O)COCc1ccccc1 | 1.12 | -0.141 | -0.27 | -0.513 | -0.0978 | 0.107 | 0.742 | 0.346 | 0.133 | -0.961 (inactive) | -0.042 | -2.03 (inactive) | 0.297 (inactive) | 16 (active) | -0.0014 (inactive) | -0.266 | -0.101 | -0.0509 | 1.12 | 0.0553 |
| C=CCC(OC(C)=O)[C@@H]1[C@@H](N(Cc2ccc(-c3ccccc3)cc2)C(=O)c2cccc3ccccc23)c2cc(OCCCO)ccc2N1C(=O)Cc1ccc(OC)cc1 (stereo not given in full) | 0.118 | -0.0598 | -0.109 | 0.698 | 0.921 | 0.285 | 0.508 | 0.0844 | 0.175 | 0.706 (inactive) | 0.0948 | -1.62 (inactive) | 0.0108 (inactive) | 0.498 (inactive) | -0.117 (inactive) | 0.0251 | -0.0346 | -0.476 | 0.127 | 0.586 |
| CC(=O)NCCCC[C@@H]1NC(=O)[C@H]2C[C@@H](C(=O)NCCCCCCNC(=O)CS)[C@@H](c3cccc(OCCO)c3)N2C1=O | 3.57 | 0.937 | 0.612 | -0.256 | 1.36 | 1.63 | -0.0905 | 0.0938 | 0.184 | -0.399 (inactive) | 0.538 | 0.348 (inactive) | -0.286 (inactive) | -0.813 (inactive) | -0.78 (inactive) | -0.64 | -0.0448 | 1.43 | 1.22 | 1.32 |
| O=C(NC1CC1)[C@@H]1c2ccccc2C(=O)N(Cc2ccc(OC(F)(F)F)cc2)[C@H]1c1ccc(CO)cc1 | -0.0809 | 0.836 | 0.234 | -1.39 | 0.664 | 0.668 | 1.39 | 0.39 | 0.331 | 1.12 (inactive) | 0.227 | -2.05 (inactive) | -1.32 (inactive) | 0.441 (inactive) | -0.673 (inactive) | -0.894 | -0.176 | -0.0394 | 0.136 | 0.391 |
| COC(=O)C(CC#Cc1ccc2c(c1)[C@]1(C(=O)N2)[C@H](C(=O)NC[C@H](O)c2ccccc2)[C@H]2C(=O)O[C@H](c3ccccc3)[C@H](c3ccccc3)N2[C@@H]1c1ccccc1OCCO)C(=O)OC | 2.68 | 1.23 | 0.289 | 0.478 | 1.25 | 1.56 | -0.693 | 0.221 | 1.09 | 0.742 (inactive) | 0.649 | -6.04 (inactive) | -1.21 (inactive) | -0.671 (inactive) | -0.276 (inactive) | 0.703 | 0.0154 | 0.326 | 0.506 | 1.32 |
| COc1ccc(C(O)C2C=CC3C(=O)N(C)C(=O)C3N2N(c2ccccc2)c2ccccc2)cc1 (stereo not given) | 2.06 | 0.906 | 0.167 | 0.805 | 1.03 | 0.149 | 1.25 | -0.729 | 1.28 | 0.322 (inactive) | 0.0865 | 0.522 (inactive) | 0.219 (inactive) | 0.629 (inactive) | 0.517 (inactive) | 1.35 | 0.105 | 0.153 | 0.368 | -0.176 |
| NCCCCCCNC(=O)[C@@H]1C[C@@H]2C(=O)N3CCC[C@H]3C(=O)N2[C@@H]1c1cccc(OCCO)c1 | 2.14 | 0.894 | 0.0676 | 0.882 | 0.832 | 1.16 | -0.383 | 1.24 | 0.938 | -0.268 (inactive) | 0.587 | -0.182 (inactive) | 0.884 (inactive) | -0.386 (inactive) | -1.43 (inactive) | 0.56 | -0.024 | 2.21 | 1.07 | 0.513 |
| Cc1ccc(S[C@]2(C(=O)NCc3ccccc3)CC(=O)N(Cc3ccccc3C(F)(F)F)[C@@H]2c2ccc(CO)cc2)cc1 | -0.645 | -0.347 | -0.496 | 0.443 | -1.4 | -0.574 | 0.802 | -1.51 | -0.212 | -0.0819 (inactive) | -0.666 | -2.35 (inactive) | -0.937 (inactive) | -0.0888 (inactive) | -0.0177 (inactive) | -1.05 | 0.0391 | -1.02 | -0.687 | -0.998 |
| CN(C)CCCC[C@@H]1NC(=O)[C@@H]2C[C@H](C(=O)NCCCCCCNC(=O)CS)[C@H](c3ccc(O)cc3)N2C1=O | 2.26 | 0.91 | 0.335 | 0.767 | 1.31 | 1.87 | -0.15 | 1.38 | -0.204 | -0.25 (inactive) | 0.412 | -0.211 (inactive) | -0.525 (inactive) | 0.549 (inactive) | 0.375 (inactive) | -0.406 | 0.257 | 0.71 | 0.702 | 1.62 |
